Shown are actives, neighbours in structure and some others; about 3.9% of the full set was active somewhere.
TROY signal inh = blocks TROY-dependent signaling in reporter cells. 360,000 compounds, 0.98% hits. AID 1347056. inhibition, % at 10 µM. Q293 LMP1-TROYcd NF-kB luciferase reporter, 4 h;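 active = compounds whose plate-normalised and pattern-corrected inhibition of the luciferase reporter signal at the single screening dose is 50% or more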
CF NFkB inh = cystic fibrosis NF-kB activation inhibition; AID 588850; inhibition, % at 5 µM; KKLEB NF-kB-GFP reporter, PAF-induced, GFP fluorescence overnight; 360,000 compounds, 0.86% hits;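 active = at least 50% inhibition at 5 µM, scaled per plate between neutral and stimulator controls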;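 note: PAF is a Pseudomonas aeruginosa culture filtrate used as stimulus; plate controls were PAF-stimulated DMSO wells for no effect and unstimulated DMSO wells for full effect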
KKLEB tox = CF airway cell cytotoxicity counter-screen. KKLEB CF airway cells viability, ATPlite luminescence, overnight; stronger effect = lower value; cells stimulated with P. aeruginosa culture filtrate. activity change (cytotoxicity), % at 5 µM. 360,000 compounds, 0.36% hits. AID 602141;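 active = corrected activity change at or below -50% at 5 µM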
Peg3 promoter = reduces Peg3 promoter-driven luciferase expression in HeLa | inhibition, % at 20 µM | 360,000 compounds, 1.7% hits | AID 588405 | HeLa PEG-Prom luciferase reporter, luminescence, overnight;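 active = inhibition of at least 50% at 20 µM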
HIF-2a inh = inhibitors of HIF-2a; 786-0 RCC cells HIF-2a reporter, luciferase luminescence, overnight; 360,000 compounds, 0.72% hits; AID 624352; inhibition, % at 18.8 µM;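 active = inhibition of the luminescence signal of 40% or more relative to plate controls, in a single-dose primary screen at 18.75 µM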
TWEAK-Fn14 inh = inhibitors of TWEAK-Fn14 interaction signaling | TWEAK-stimulated Fn14 reporter cells, luciferase luminescence, 8 h | inhibition, % at 10 µM | 360,000 compounds, 2% hits; in the data active = inhibition above about 50%
The depositor's hits bear a star.

Results for Cc1nc(-c2cccc(NC(=O)c3ccc(Cl)c(S(=O)(=O)N4CCCC4)c3)c2)cs1 ?
TROY signal inh: 48.1; CF NFkB inh: -6.0; KKLEB tox: -6.0; Peg3 promoter: 55.0*; HIF-2a inh: -37.5; TWEAK-Fn14 inh: 43.9

What do the screens show for `CCOc1ccc(N2C(=O)CC(Sc3nc(C)cc(C)n3)C2=O)cc1` (centres undefined)?
TROY signal inh: -12.3; CF NFkB inh: 7.6; KKLEB tox: -5.2; Peg3 promoter: 24.3; HIF-2a inh: 6.0; TWEAK-Fn14 inh: -16.4

How did Cc1ccc(NC(=O)CN2CCN(C(=O)c3ccco3)CC2)cc1 do in these assays?
TROY signal inh: -10.0; CF NFkB inh: -4.0; KKLEB tox: -2.8; Peg3 promoter: 2.9; HIF-2a inh: 13.6; TWEAK-Fn14 inh: -7.1

How did COc1ccc(-c2cc(NC=O)c3ncc(-c4ccc(OC)c(OC)c4)n3c2)cc1OC do in these assays?
TROY signal inh: -0.8; CF NFkB inh: 35.6; KKLEB tox: -31.2; Peg3 promoter: 57.5*; HIF-2a inh: 20.3; TWEAK-Fn14 inh: 3.4

Results for CC1CCN(CC(O)Cn2c3ccccc3c3ccccc32)CC1 (centres undefined) ?
TROY signal inh: 9.7; CF NFkB inh: 10.9; KKLEB tox: 3.2; Peg3 promoter: 0.6; HIF-2a inh: 5.9; TWEAK-Fn14 inh: 1.4

What do the screens show for `COc1ccc(S(=O)(=O)N2CCCC(C(=O)NCC3CCCO3)C2)cc1C` (centres undefined)?
TROY signal inh: -7.4; CF NFkB inh: 1.3; KKLEB tox: 8.4; Peg3 promoter: 12.9; HIF-2a inh: 14.5; TWEAK-Fn14 inh: 92.8*

Results for COc1ccc(-c2nc(CSCC(=O)NCc3ccco3)c(C)o2)cc1 ?
TROY signal inh: 30.5; CF NFkB inh: 14.7; KKLEB tox: -10.1; Peg3 promoter: -10.7; HIF-2a inh: 25.5; TWEAK-Fn14 inh: 69.2*

How did O=C1C=CC(=O)N1c1ccc(OC(F)F)cc1 do in these assays?
TROY signal inh: 5.9; CF NFkB inh: 10.5; KKLEB tox: -6.1; Peg3 promoter: 104.5*; HIF-2a inh: 50.3*; TWEAK-Fn14 inh: 19.1

How did COc1ccc(-n2c(O)c(C=Nc3ccccc3)c3ccccc3c2=O)cc1 do in these assays?
TROY signal inh: 2.3; CF NFkB inh: 46.8; KKLEB tox: -51.7*; Peg3 promoter: 47.0; HIF-2a inh: 0.1; TWEAK-Fn14 inh: 1.2

How did O=[N+]([O-])c1cccc(-c2ccc(SCc3ccccn3)nn2)c1 do in these assays?
TROY signal inh: -40.1; CF NFkB inh: 3.2; KKLEB tox: -18.7; Peg3 promoter: -248.1; HIF-2a inh: -232.8; TWEAK-Fn14 inh: -45.3

How did Cc1cc(C)cc(OCC(O)CN2CCC(CN3C(=O)c4cccc5cccc(c45)C3=O)CC2)c1 (centres undefined) do in these assays?
TROY signal inh: 23.6; CF NFkB inh: -11.7; KKLEB tox: -8.7; Peg3 promoter: 75.2*; HIF-2a inh: 8.5; TWEAK-Fn14 inh: -14.0

Results for COc1ccc(/C=C/C(=O)NCC(=O)N=Nc2c(O)[nH]c3ccc([N+](=O)[O-])cc23)cc1 ?
TROY signal inh: -2.2; CF NFkB inh: 78.4*; KKLEB tox: -44.9; Peg3 promoter: 42.0; HIF-2a inh: 4.0; TWEAK-Fn14 inh: -12.6

Results for Cc1cc(Cl)c(S(=O)(=O)Nc2ccc3c(c2)OCCO3)cc1OCC(=O)NC1CCCCC1 ?
TROY signal inh: 58.7*; CF NFkB inh: 6.8; KKLEB tox: -1.3; Peg3 promoter: 40.3; HIF-2a inh: 29.3; TWEAK-Fn14 inh: 56.4*

Results for CC(=O)N1CCOc2ccc(S(=O)(=O)NCc3ccc(Cl)cc3)cc21 ?
TROY signal inh: -7.3; CF NFkB inh: 13.1; KKLEB tox: 3.4; Peg3 promoter: -3.3; HIF-2a inh: 13.6; TWEAK-Fn14 inh: 1.8

Results for CCCc1ccc(-c2ccc(C(=O)O)cc2)nc1 ?
TROY signal inh: 47.8; CF NFkB inh: -0.6; KKLEB tox: 9.5; Peg3 promoter: -71.3; HIF-2a inh: -88.4; TWEAK-Fn14 inh: 78.5*

Results for O=S(=O)(c1ccccc1)N1CCN(c2ncnc3sc(-c4ccccc4)cc23)CC1 ?
TROY signal inh: 37.4; CF NFkB inh: 6.6; KKLEB tox: -2.1; Peg3 promoter: 1.5; HIF-2a inh: 16.4; TWEAK-Fn14 inh: 81.4*

How did CC1(C(=O)Nc2ccc3c(c2)OCCO3)CCN1C(=O)Cc1ccc(-c2ccccc2)cc1 (centres undefined) do in these assays?
TROY signal inh: 46.2; CF NFkB inh: -16.3; KKLEB tox: -4.4; Peg3 promoter: 26.6; HIF-2a inh: 17.4; TWEAK-Fn14 inh: 73.6*

How did Nc1nc(-c2c(Cl)cccc2Cl)no1 do in these assays?
TROY signal inh: -8.9; CF NFkB inh: 4.4; KKLEB tox: 0.8; Peg3 promoter: 10.8; HIF-2a inh: 17.3; TWEAK-Fn14 inh: -2.8

Results for CC(=O)c1ccc(N2CCN(S(=O)(=O)c3c(C)[nH]c(C)c3C(=O)N3CCCCC3)CC2)cc1 ?
TROY signal inh: -15.5; CF NFkB inh: 0.3; KKLEB tox: -1.0; Peg3 promoter: -60.0; HIF-2a inh: -17.0; TWEAK-Fn14 inh: -13.0

Results for CCOC(=O)c1c(C)[nH]c(C(=O)NNC(=O)c2ccc(Br)cc2)c1C ?
TROY signal inh: 54.8*; CF NFkB inh: 18.8; KKLEB tox: -12.7; Peg3 promoter: -65.7; HIF-2a inh: -163.4; TWEAK-Fn14 inh: 56.0*

What do the screens show for `Cc1cc(N2CCC(C(=O)NCC3CC3)CC2)nc(-c2ccccc2)n1`?
TROY signal inh: 6.3; CF NFkB inh: 13.2; KKLEB tox: -11.0; Peg3 promoter: 16.9; HIF-2a inh: 15.5; TWEAK-Fn14 inh: 78.0*

What do the screens show for `COc1cccc(-c2cc(NC=O)c3ncc(-c4cc(OC)c(OC)c(OC)c4)n3c2)c1`?
TROY signal inh: 34.7; CF NFkB inh: 45.5; KKLEB tox: -18.7; Peg3 promoter: 7.4; HIF-2a inh: 3.2; TWEAK-Fn14 inh: 41.9

What do the screens show for `CCC(c1nnc(SCC(=O)Nc2cc(Cl)ccc2C#N)n1C1CCCCC1)N(C)C` (centres undefined)?
TROY signal inh: -13.1; CF NFkB inh: 6.6; KKLEB tox: -3.2; Peg3 promoter: 11.6; HIF-2a inh: 10.1; TWEAK-Fn14 inh: 0.4

How did CC(=O)OCC(=O)[C@@]1(O)CC[C@H]2[C@@H]3CCC4=CC(=O)CC[C@]4(C)[C@H]3C(=O)C[C@@]21C do in these assays?
TROY signal inh: -2.4; CF NFkB inh: -8.7; KKLEB tox: 26.5; Peg3 promoter: -6.4; HIF-2a inh: 1.1; TWEAK-Fn14 inh: -2.5

How did Cc1ccc[n+](CC(=O)Nc2nc3ccccc3s2)c1 do in these assays?
TROY signal inh: 81.5*; CF NFkB inh: -14.9; KKLEB tox: 4.9; Peg3 promoter: -11.7; HIF-2a inh: -8.5; TWEAK-Fn14 inh: 63.5*

Results for O=C1[C@H]2[C@@H](c3ccc(C(F)(F)F)cc3)N[C@]3(CCCN(Cc4ccc(F)cc4)C3=O)[C@H]2C(=O)N1Cc1ccccc1 ?
TROY signal inh: -2.8; CF NFkB inh: -30.3; KKLEB tox: 2.9; Peg3 promoter: 33.3; HIF-2a inh: -77.8; TWEAK-Fn14 inh: 95.4*

How did COc1ccc(NC(=O)C(NC(=O)c2ccccc2)C(C)C)cc1 (centres undefined) do in these assays?
TROY signal inh: -26.6; CF NFkB inh: -0.9; KKLEB tox: 2.5; Peg3 promoter: 11.5; HIF-2a inh: 20.4; TWEAK-Fn14 inh: -12.7

Bioassay records deposited in PubChem BioAssay by Sanford-Burnham Center for Chemical Genomics.
